# This is one part of a sample in which hits are shown more often than they occur.
# Pf Dd2 growth = qHTS Primary assay for Inhibitors of Plasmodium falciparum Dd2 growth in vitro | P. falciparum Dd2 growth, SYBR Green, 72 h | Potency, µM (doses to about 28.9 µM), for inactives: at the top dose activity, negative = inhibition, most hits filed as inhibitors | 4.3% of 120,000 active; active = well fitted inhibition curve with a large enough effect;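 also: plate controls were DMSO vehicle for no effect and reference drug for full effect; nearly all actives have a fitted effect of over 65% in size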
#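 Readout: SYBR Green fluorescence, 485 nm excitation, 535 nm emission, after ~16 h lysis at 37C. Before that, Dd2-infected red cells (2.5% hematocrit) grew 72 h with compound, 29 uM top final concentration.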
# * = called active by the depositor; i = inactive; [ ] = remark or other dose. Potency is read from the fitted curve at half-maximal effect.
SMILES,Pf Dd2 growth
COc1ccccc1N1CCCc2ncc(C(=O)N3CCCC[C@@H]3Cc3ccccc3)cc21,4.47µM*
COc1ccccc1C(=O)NC1CCCc2c1[nH]c1ccccc21 (configuration not stated),-22.4%
CCCNC(=O)N1C[C@@H](Oc2cccnc2)C[C@H]1C(=O)N1CCOCC1,5.1%
COc1ccc(NC(=O)N2CCc3c(C(=O)N(C)Cc4ccco4)cccc32)cc1,-15.0%
CC1=NOC2(CCN(C(=O)c3ccc(Cl)cc3)CC2)C1,17.2%[44.1 µM]
O=C(C1CCCC1)N1CC2(CCN(C3COC3)CC2)Cc2ccccc21,16.7%
CN(Cc1ccccc1)C(=O)C1(c2ccc(NC(=O)C3CC3)cc2)CCCCC1,4.47µM*
Cc1ncoc1C(=O)N1CCC(c2noc(-c3ccncc3)n2)C1 (configuration not stated),i[5.79 µM]
Cc1cccc(NC(=O)CSc2nc(-c3cccc(C)c3)nc3c2Cc2c(CO)cnc(C)c2O3)c1,8.91µM*
Cc1ocnc1C(=O)N1CCN(C(=O)C2CCC2)[C@@H]2CS(=O)(=O)C[C@@H]21,2.1%
O=C(/C=C/c1ccc(F)cc1)Nc1nc2n(n1)C(c1ccc(Cl)cc1)C=C(c1ccccc1)N2 (configuration not stated),11.2µM*
O=C(NCCCN1CCc2ccccc2C1)C1CCCCC(=O)N1Cc1ccccc1 (configuration not stated),3.98µM*
O=S(=O)(Cc1ccccc1)NCc1cccnc1Oc1ccccc1,-7.3%
CN(C)c1nc2c(c(=O)[nH]1)CCN(Cc1ccc(F)cc1Cl)CC2,1µM*
Cc1nnc(N2CCCC(C(=O)NCc3ccccc3F)C2)c2nn(-c3ccc(Cl)cc3)c(C)c12 (configuration not stated),1.1%
COc1ccc(-c2[nH]ncc2C(=O)NCc2cccc(OC)c2)cc1,22.1%
CCCc1cnc(C)nc1N1CCC(Oc2ccccc2OC)(C(=O)O)CC1,-21.1%
CCOc1ccc(Cn2c(CNS(=O)(=O)c3cccc(Cl)c3)nc3cccnc32)cc1,-7.7%
CNC(=O)N1C[C@@H](CN(C)C)[C@H](NC(=O)c2cccnc2)C1,33.3%
Cc1nc(-c2cn(C3CCCN(C(=O)COc4ccccc4)C3)nn2)no1 (configuration not stated),i
Cc1cccc(CNC(=O)c2ccc3c(c2)N(C)C2CCCN2C3=O)c1 (configuration not stated),10µM*
CCCCn1cc(S(=O)(=O)c2ccc(C)c(C)c2)c(=O)c2cc(F)c(N3CCCC(C)C3)cc21 (configuration not stated),-7.5%
O=S(=O)(CCN1CCCn2nc(CO)cc2C1)c1ccccc1,-2.9%
COc1cccc(CC(=O)N2CCCCCCNC(=O)[C@H]3CCCC[C@H]32)c1,-11.4%
CCS(=O)(=O)c1ccccc1C(=O)N(Cc1cccnc1)c1nc2cc(C)c(C)cc2s1,-1.3%
SMILES,Pf Dd2 growth
CN(C)S(=O)(=O)N1CCCCCCNC(=O)[C@@H]2CCC[C@@H]21,28.3%
O=C(Nc1nc(-c2ccccc2)ns1)c1ccc(Cl)cc1,10.5%
COCCNC(=O)N1CCC(c2cc(-c3ccc(F)cc3)n[nH]2)CC1,i[5.79 µM]
CO[C@@H]1CCOC[C@H]1NC(=O)C1CCN(C(=O)c2ccccn2)CC1,-3.3%
O=S(=O)(c1ccccc1)N1CCCC(CN2CCCC2)CC1 (configuration not stated),i
Cc1ccc(-c2ncc(C(=O)Nc3ccccc3F)c(-c3ccncc3)n2)cc1,-25.9%
Cc1ccc(-n2c(C3CCN(C(=O)c4ccc(C)c(C)c4)CC3)n[nH]c2=O)cc1,-12.0%
O=C(COc1ccccc1)N1CCOC[C@H](Oc2ccc(C(F)(F)F)cn2)C1,6.3%[44.1 µM]
CCc1ccccc1NC(=O)c1ccc2c(c1)c(C)c(C)n2Cc1ccccc1,11.2µM*
Cc1ccc(-c2cccc(CN3CCN(c4ccc(Cl)nn4)C(=O)C3)c2)c(C)c1,-20.6%
COCCNC(=O)[C@@H]1C[C@H](Oc2ccccc2)CN1S(=O)(=O)c1cccs1,-22.4%
COc1ccc(CC2CCN(C(=O)c3c(C)noc3-c3ccc4c(c3)OCO4)CC2)cc1,7.94µM*
Cc1ncccc1C(=O)N1CCC(N2C[C@H](O)C[C@H]2C(=O)NC2CCCCC2)CC1,-4.6%
O=C(c1cccc2cnccc12)N1CCC2(CC1)Nc1ccccc1NC2=O,18.9%
COc1ccccc1CNC(=O)c1cc2c(-c3ccc(Cl)cc3)nn(C)c2s1,-20.2%
OCc1cccc(-c2ccc3ncc(Nc4cccc(C(F)(F)F)c4)n3n2)c1,-20.3%[44.1 µM]
Cc1noc(-c2ccn3c(CNC(=O)c4ccc(C)c(C)c4)nnc3c2)n1,-4.6%
COc1ccc(C(=O)N2CCC3(CC2)NC(=O)N(c2cccc(F)c2)N3)cc1F,i
COCCNC(=O)c1ccc2c(c1)ncn2-c1cc(C)ccc1OC,-10.8%
COCC(=O)NC[C@@H]1C=C(C)[C@H](Cc2nc3ccccc3n2C)C[C@H]1C(C)C,10µM*
CCN1CCN(CC(O)COc2cccc(CNCc3cnn(CC)c3)c2)CC1 (configuration not stated),0.4%
Cc1ccc(CN2CCC3(CC2)NC(=O)c2ccccc2O3)cc1,-3.6%[44.1 µM]
CCCCCC(=O)N1CCC(O)(c2csc(CN3CCc4ccccc4C3)n2)CC1,-14.4%[44.1 µM]
O=C(c1cc(F)ccc1F)N1CCCN(CCc2ccccc2)c2ccccc21,i
O=C(CCc1nnn2c1CN(C(=O)C1CCCC1)CC2)N1CCOCC1,19.5%
SMILES,Pf Dd2 growth
c1ccc(-c2ccc3ncc(Nc4ccc5c(c4)OCCO5)n3n2)cc1,i
CCN(CC)C(=O)c1sc2c(c1C)c(=O)n(CCc1ccccc1)c(=O)n2Cc1cccc(Cl)c1,-17.8%
C=CCO[C@@H]1C[C@H]2C(=O)N3CC[C@H](NC(=O)[C@@H](O)c4ccccc4)C[C@H]3C(=O)N2C1,1.1%[44.1 µM]
COc1ccc2c(c1)-c1nc(NC(=O)c3ccc(C)cc3)sc1CC2,11.2µM*
COCCNC(=O)[C@@H]1C[C@H](Oc2cccnc2)CN1C(=O)c1cccs1,21.2%
O=C(C1CCCC1)N1CC2(CCCN2C2COC2)Cc2ccccc21 (configuration not stated),8.91µM*
O=C(CN1C(=O)NC2(CCCCC2)C1=O)NCc1ccccc1,5.3%
O=C(NCc1ccccn1)C1CCN(CC2(O)CNCCOC2)CC1 (configuration not stated),-19.0%
CC(C)(C)c1ccc(-c2cc(C[C@H]3CNCC[C@H]3CC(=O)N3CCC(n4c(=O)[nH]c5ccccc54)CC3)no2)cc1,6.31µM*
O=C([C@@H]1C[C@H](Oc2cccnc2)CN1C(=O)Nc1ccc2c(c1)OCCO2)N1CCCC1,20.2%
CCC(=O)N1CCC(c2noc(COC)n2)C1 (configuration not stated),22.4%
COCCN1C(=O)c2ccccc2C(C(=O)NCCC(C)C)C12CCCC2 (configuration not stated),-19.3%
CN1CCN(CCCNC(=O)Cn2c(-c3cccs3)cc3cc(Cl)ccc32)CC1,12.6µM*
COCc1ccc2c(c1)c(OC(C)(C)C(=O)Nc1cc(C)nn1C)nn2CCC(C)C,-1.2%[44.1 µM]
COc1cc(CNc2ccc3[nH]c(=O)[nH]c3c2)cc(Cl)c1OCc1ccccc1F,-16.7%
CCCc1nc(C(=O)NC2CCCc3nc(N(C)C)ncc32)cs1 (configuration not stated),17.3%
CCOC(=O)c1c(C)[nH]c(CCC(=O)NCCCN2CCN(c3ccccc3F)CC2)c1C,11.2µM*

# Compound activity deposited in PubChem by National Center for Advancing Translational Sciences (NCATS).
